Laboratory results reported in PubChem BioAssay (Tox21).
Results filed as inconclusive are left out. Calls of active or inactive are those of the source. Unless noted, calls follow the shape of the dose curve; as a rule, active = well fitted curve in the direction sought with a large enough effect in the repeat runs; inconclusive = weak or mixed curves; inactive = no such curve, though single readings can be large; an effect the other way counts as inactive or inconclusive.

Columns and labels:
[1] = qHTS assay to identify small molecule antagonists of the estrogen receptor alpha (ER-alpha) signaling pathway using the BG1 cell line in the presence of 0.1 nM 17-beta-estradiol - cell viability counter screen (AID 1259241); also: nearly all actives have a fitted effect of over 40% in size; also: potency is read from the fitted curve at half-maximal effect
Procedure, shortened: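 Cells were plated and left 24 hr, compounds in DMSO were pinned in, 17beta-estradiol was added to 0.1 nM final, and after 22 hr CellTiter-Fluor reagent was added for 30 min before fluorescence was read.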

[2] = qHTS assay to identify small molecule antagonists of the androgen receptor (AR) signaling pathway using the MDA cell line in the presence of 0.5 nM R1881 - cell viability counter screen (AID 1259242); also: nearly all actives have a fitted effect of over 45% in size; also: potency is read from the fitted curve at half-maximal effect
Procedure, shortened: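 MDA-kb2 cells (human breast carcinoma, stably carrying MMTV-luciferase reporter) were exposed to compounds with 0.5 nM R1881 (final) for 16 hr at 37C, 0% CO2; viability then read as live-cell protease fluorescence (CellTiter-Fluor, 30 min) in the same wells.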

[3] = qHTS assay to identify small molecule HDAC inhibitors (AID 1259364); also: nearly all actives have a fitted effect of over 45% in size; also: potency is read from the fitted curve at half-maximal effect; as to activity change, negative = inhibition: top concentration of the series differs between compounds
Procedure, shortened: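 Wild-type HCT-116 cells were plated overnight, exposed to compounds for 2 h at 37 °C, then given HDAC-Glo class I/II luminogenic reagent for 30 min at room temperature before luminescence was read.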

[4] = qHTS assay to identify small molecule HDAC inhibitors - cell viability counter screen (AID 1259365); also: series mostly up to about 92 µM; nearly all actives have a fitted effect of over 50% in size
Procedure, shortened: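 Counter screen in wild-type HCT-116 cells: compounds dissolved in DMSO are pin-transferred onto overnight-plated cells and left 2hr at 37C. ATP-based CellTiter-Glo luminescence then measures viable cells.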

[5] = qHTS assay to identify small molecule agonists of the sonic hedgehog signaling (Shh) pathway - cell viability counter screen (AID 1259366); also: nearly all actives have a fitted effect of over 50% in size; also: potency is read from the fitted curve at half-maximal effect
Procedure, shortened: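 Cells are plated at 2,000 per well and left 4hr at 37C, 5% CO2 before compound addition. After 23hr of treatment, CellTiter-Fluor reagent is added for 1hr at 37C and fluorescence is measured.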

[6] = qHTS assay to identify small molecule antagonists of the sonic hedgehog signaling (Shh) pathway - cell viability counter screen (AID 1259367); also: nearly all actives have a fitted effect of over 55% in size; also: potency is read from the fitted curve at half-maximal effect
Procedure, shortened: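 Using CellTiter-Fluor, viability of Gli1-Luc reporter 3T3 cells is read by fluorescence in the wells used for the Shh luciferase assay. Treatment lasts 23 hr with conditioned medium, then reagent 1 hr at 37C.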

[7] = qHTS assay to identify small molecule agonists of the sonic hedgehog signaling (Shh) pathway (AID 1259368; calls by dose curve; also: series mostly up to about 92 µM; nearly all actives have a fitted effect of over 15% in size)
Procedure, shortened: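 NIH/3T3-derived 3T3Gli1-Luc cells carrying a stably integrated Gli1 response element–firefly luciferase reporter were plated, left 4 hr at 37 C, then given compounds in DMSO for 24 hr. Luminescence was read 30 min after adding luciferase reagent.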

[8] = target: Estrogen receptor beta (Homo sapiens) (UniProt Q92731); test: qHTS assay to identify small molecule antagonists of the estrogen receptor beta (ER-beta) signaling pathway (AID 1259378; active = well fitted inhibition curve with a large enough effect in the signal ratio in the repeat runs, not every such curve was filed as active; the % refers to the signal ratio; also: potency is read from the fitted curve at half-maximal effect)
Procedure, shortened: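 Antagonist mode: compounds added to beta-lactamase reporter HEK293T ER-beta-UAS cells stimulated with E2 (1nM final), 16 hr at 37C. LiveBLAzer B/G FRET substrate, 2 hours room temperature, fluorescence read-out.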

[9] = qHTS assay to identify small molecule antagonists of the estrogen receptor beta (ER-beta) signaling pathway - cell viability counter screen (AID 1259382);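 also: HEK293T cells carrying ER-beta-UAS-bla reporter stimulated with estradiol; series mostly up to about 92 µM; nearly all actives have a fitted effect of over 55% in size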
Procedure, shortened: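 ER-beta-UAS-bla HEK293T cells (2,000/well, 2% charcoal-stripped FBS) were pre-incubated 6 hr at 37C, then given compound plus 1nM final 17-beta-estradiol for 16 hr. Viability was read in the same wells by CellTiter-Glo luminescence after 30 min at room temperature.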

[10] = target: Estrogen receptor (Homo sapiens) (UniProt P03372); test: qHTS assay to identify small molecule agonists of the estrogen receptor alpha (ER-alpha) signaling pathway in the presence of an antagonist (AID 1259383; calls by dose curve; also: top concentration of the series differs between compounds; nearly all actives have a fitted effect of over 15% in size)
Procedure, shortened: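 VM7Luc4E2 cells (endogenous full-length ER-alpha, 4×ERE-luciferase) were precultured 5 days in phenol red-free medium with 10% charcoal-stripped FBS, given 10.0nM ICI-182,780 (final), then treated with compounds at 15 concentrations for 22hr at 37C; luminescence read with ONE-Glo.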

[11] = qHTS assay to identify small molecule agonists or antagonists of the thyroid stimulating hormone receptor (TSHR) signaling pathway - wild type cell line counter screen (AID 1259384; calls by dose curve)
Procedure, shortened: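 Counter screen in untransfected Hek293: compounds (15-point titration, triplicate) plus phosphodiesterase inhibitor Ro20-1724 added after 18 h plating; 30 min RT. Intracellular cAMP via competitive d2/cryptate immunoassay, 1 h incubation.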

[12] = target: Thyrotropin receptor (Homo sapiens) (UniProt P16473); test: qHTS assay to identify small molecule antagonists of the thyroid stimulating hormone receptor (TSHR) signaling pathway (AID 1259385; calls by dose curve; also: nearly all actives have a fitted effect of over 20% in size)
Procedure, shortened: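 Antagonist mode: compound-treated TSHR-expressing HEK293 cells were stimulated with 1.5 ng/mL TSH (final) in presence of Ro20-1724 for 30 min at RT. HTRF cAMP detection after 1 h; each compound tested at 15 concentrations, triplicate.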

[13] = qHTS assay to identify small molecule antagonists of the sonic hedgehog signaling (Shh) pathway (AID 1259369; calls by dose curve; also: nearly all actives have a fitted effect of over 45% in size; also: potency is read from the fitted curve at half-maximal effect)
Procedure, shortened: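 NIH/3T3-derived 3T3Gli1-Luc cells with stably integrated Gli1-Luc reporter were preincubated 4hr at 37 C, then given compounds in DMSO plus Shh conditioned medium and incubated 24hr. Firefly luciferase luminescence read after 30min reagent at room temperature.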

[14] = qHTS assay to identify small molecule agonists of the androgen receptor (AR) signaling pathway in the presence of an antagonist - cell viability counter screen (AID 1259379); also: nearly all actives have a fitted effect of over 25% in size; also: potency is read from the fitted curve at half-maximal effect; as to activity change, negative = cytotoxicity: series mostly up to about 92 µM
Procedure, shortened: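 MDA-kb2 human breast carcinoma cells (stable MMTV-luciferase, AR/GR responsive) were seeded 3,000 cells/well, pre-incubated 5 hr at 37C without CO2, then given 3.0uM nilutamide and compounds at 15 concentrations for 16 hr. Viability was read by CellTiter-Fluor fluorescence.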

[15] = qHTS assay to identify small molecule agonists of the estrogen receptor beta (ER-beta) signaling pathway - cell viability counter screen (AID 1259380); also: nearly all actives have a fitted effect of over 30% in size; also: potency is read from the fitted curve at half-maximal effect
Procedure, shortened: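 ER-beta-UAS-bla HEK293T cells in medium with 2% charcoal-stripped FBS were preincubated 6 hr at 37C, dosed with compound in DMSO for 16 hr, then after the bla read, CellTiter-Glo was added for 30 min at room temperature; luminescence recorded.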

[16] = target: Estrogen receptor beta (Homo sapiens) (UniProt Q92731); test: qHTS assay to identify small molecule agonists of the estrogen receptor beta (ER-beta) signaling pathway (AID 1259377; active = well fitted activation curve with a large enough effect in the signal ratio in the repeat runs, not every such curve was filed as active; the % refers to the signal ratio)
Procedure, shortened: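 Agonist mode cell assay in GripTite HEK293T cells expressing an ER-beta fusion that drives beta-lactamase from an Upstream Activator Sequence; 16 hr compound exposure at 37C, then 2 h LiveBLAzer B/G FRET substrate at room temperature, fluorescence read-out.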

[17] = qHTS assay to identify small molecule phospholipidosis (PLD) inducers (AID 1259344; active = well fitted curve in the direction sought with a large enough effect; an effect the other way counts as inactive or inconclusive)
Procedure, shortened: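 Fluorescent phospholipid staining (LipidTOX Red) measured by automated microscopy in fixed HepG2 cells after 24 h treatment; nuclei counterstained with Hoechst 33342; amiodarone as reference inducer.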

[18] = target: Estrogen receptor (Homo sapiens) (UniProt P03372); test: qHTS assay to identify small molecule antagonists of the estrogen receptor alpha (ER-alpha) signaling pathway using the BG1 cell line in the presence of 0.1 nM 17-beta-estradiol (AID 1259244); also: nearly all actives have a fitted effect of over 50% in size
Procedure, shortened: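 VM7Luc4E2 cells (endogenous full-length ER-alpha, stable 4xERE-luciferase) were grown 5 days in phenol red-free medium with charcoal-stripped FBS, then exposed 22 h at 37C to compounds plus 0.1 nM (final) 17beta-estradiol; ONE-Glo luminescence read-out.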
% is scaled to controls: 0 for no effect and ±100 for the full control effect.

Chain of Thyrotropin receptor (Homo sapiens) (P16473 whole entry, looked up): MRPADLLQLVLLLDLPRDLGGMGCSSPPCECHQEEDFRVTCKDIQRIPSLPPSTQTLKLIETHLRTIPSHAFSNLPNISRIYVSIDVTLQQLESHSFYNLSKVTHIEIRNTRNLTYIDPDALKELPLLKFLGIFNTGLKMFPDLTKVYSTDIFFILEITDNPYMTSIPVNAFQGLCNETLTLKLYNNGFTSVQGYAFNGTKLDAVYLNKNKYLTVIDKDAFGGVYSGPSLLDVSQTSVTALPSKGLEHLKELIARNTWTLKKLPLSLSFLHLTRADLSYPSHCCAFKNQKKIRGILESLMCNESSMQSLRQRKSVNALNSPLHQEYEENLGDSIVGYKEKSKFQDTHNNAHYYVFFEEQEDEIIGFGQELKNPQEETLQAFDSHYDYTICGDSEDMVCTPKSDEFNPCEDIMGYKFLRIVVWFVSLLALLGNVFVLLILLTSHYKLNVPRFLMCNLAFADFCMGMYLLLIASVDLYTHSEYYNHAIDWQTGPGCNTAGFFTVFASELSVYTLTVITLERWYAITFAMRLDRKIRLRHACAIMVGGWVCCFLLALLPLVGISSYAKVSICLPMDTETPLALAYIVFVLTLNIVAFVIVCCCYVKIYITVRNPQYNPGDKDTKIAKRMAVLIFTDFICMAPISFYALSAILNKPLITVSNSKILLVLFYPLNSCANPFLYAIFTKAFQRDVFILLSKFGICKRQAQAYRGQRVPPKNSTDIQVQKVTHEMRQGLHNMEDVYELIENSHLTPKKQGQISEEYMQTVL
Chain of Estrogen receptor (Homo sapiens) (P03372 whole entry, looked up): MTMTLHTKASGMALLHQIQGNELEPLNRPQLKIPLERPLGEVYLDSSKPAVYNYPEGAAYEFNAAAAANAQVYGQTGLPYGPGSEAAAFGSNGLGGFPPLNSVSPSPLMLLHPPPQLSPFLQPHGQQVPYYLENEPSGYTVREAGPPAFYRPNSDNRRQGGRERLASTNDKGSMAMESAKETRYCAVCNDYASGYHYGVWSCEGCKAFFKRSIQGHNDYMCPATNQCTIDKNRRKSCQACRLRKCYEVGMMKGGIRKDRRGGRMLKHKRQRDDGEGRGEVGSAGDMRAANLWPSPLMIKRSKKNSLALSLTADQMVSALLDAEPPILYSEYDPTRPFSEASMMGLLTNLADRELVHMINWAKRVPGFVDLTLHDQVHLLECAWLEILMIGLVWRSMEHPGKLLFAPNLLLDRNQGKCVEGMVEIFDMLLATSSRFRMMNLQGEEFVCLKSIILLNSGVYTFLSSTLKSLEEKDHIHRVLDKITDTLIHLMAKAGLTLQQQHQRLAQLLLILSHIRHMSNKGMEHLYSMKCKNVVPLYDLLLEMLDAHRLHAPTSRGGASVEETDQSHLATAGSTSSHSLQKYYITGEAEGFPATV
Chain of Estrogen receptor beta (Homo sapiens) (Q92731 whole entry, looked up, the tested form may be a part): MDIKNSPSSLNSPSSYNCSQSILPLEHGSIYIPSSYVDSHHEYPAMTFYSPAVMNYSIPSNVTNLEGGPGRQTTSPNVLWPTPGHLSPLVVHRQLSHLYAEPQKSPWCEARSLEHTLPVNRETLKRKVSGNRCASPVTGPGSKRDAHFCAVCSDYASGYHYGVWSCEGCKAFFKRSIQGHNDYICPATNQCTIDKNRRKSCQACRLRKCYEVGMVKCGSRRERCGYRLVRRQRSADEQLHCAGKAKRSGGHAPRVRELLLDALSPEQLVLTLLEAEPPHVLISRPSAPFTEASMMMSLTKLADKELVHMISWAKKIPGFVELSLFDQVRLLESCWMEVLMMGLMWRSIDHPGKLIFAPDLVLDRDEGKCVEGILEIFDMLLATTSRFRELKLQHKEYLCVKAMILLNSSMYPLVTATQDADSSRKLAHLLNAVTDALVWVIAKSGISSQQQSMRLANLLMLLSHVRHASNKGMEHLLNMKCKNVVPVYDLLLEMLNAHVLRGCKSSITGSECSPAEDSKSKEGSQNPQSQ

c1ccc(C(O[C@@H]2CCCN(CCc3ccc4c(c3)OCO4)C2)c2ccccc2)cc1
inactive: Potency [1] | Potency [2] | Potency [3] | Potency [4] | Potency [5] | Potency [6] | Potency [7] | Potency [9] | Potency [10] | outcome [11] | Potency [12]
active: Potency [8] 48.6 µM

CCC(=O)C(=O)CC
inactive: Potency [1] | Potency [2] | Potency [3] | Potency [4] | Potency [5] | Potency [7] | Potency [13] | Potency [14] | Potency [15] | Potency [9] | outcome [11] | Potency [12]

CCCCCCC1CCCC(=O)O1 (configuration not stated)
inactive: Potency [1] | Potency [2] | Potency [3] | Potency [4] | Potency [5] | Potency [6] | Potency [7] | Potency [13] | Potency [9] | outcome [11] | Potency [12]

C=CCCC(=O)/C=C/C1C(C)=CCCC1(C)C (configuration not stated)
inactive: Potency [1] | Potency [2] | Potency [3] | Potency [4] | Potency [5] | Potency [6] | Potency [7] | Potency [13] | Potency [16] | Potency [8] | Potency [14] | Potency [15] | Potency [9]

CCC(CC)C(C)CCOC(C)=O (configuration not stated)
inactive: Potency [1] | Potency [2] | Potency [3] | Potency [4] | Potency [5] | Potency [6] | Potency [7] | Potency [13] | Potency [16] | Potency [8] | Potency [14] | Potency [15] | Potency [9] | outcome [11] | Potency [12]

C[C@@H](O)[C@H](N)C(=O)O
inactive: activity change, negative = cytotoxicity [1] -3.81% [at 19 µM] | viability change, negative = cytotoxic [2] 0.742% [at 19 µM] | Potency [17] | activity change, negative = inhibition [3] -3.34% [at 19 µM] | activity change, negative = cytotoxicity [4] -2.68% [at 19 µM] | viability change, negative = cytotoxic [5] 6.05% [at 19 µM] | activity change [7] 0.344% [at 18.9 µM, active compounds read high] | activity change, negative = inhibition [13] 10.6% [at 19 µM] | activity change, negative = cytotoxicity [14] -0.428% [at 19 µM] | activity change, negative = cytotoxicity [9] 0.119% [at 19 µM]

Cc1cccc2cccnc12
inactive: Potency [1] | Potency [2] | Potency [4] | Potency [5] | Potency [7] | Potency [13] | Potency [16] | Potency [8] | Potency [9] | outcome [11] | Potency [12]

CC[C@H](C)COC(=O)/C=C/c1ccc(N=Cc2ccc(OC)cc2)cc1
inactive: Potency [1] | Potency [2] | Potency [4] | Potency [5] | Potency [6] | Potency [7] | Potency [13] | Potency [10] | outcome [11]
active: Potency [8] 54.4 µM | Potency [15] 6.1 µM

Cc1ccc(C(=O)O)cc1
inactive: Potency [1] | Potency [2] | Potency [3] | Potency [4] | Potency [5] | Potency [6] | Potency [7] | Potency [13] | Potency [15] | Potency [9] | outcome [11] | Potency [12]

Cc1ccc(O)c(N)c1
active: Potency [5] 43.3 µM | Potency [6] 27.3 µM | Potency [13] 8.64 µM
inactive: Potency [1] | Potency [2] | Potency [4] | Potency [7] | Potency [14] | Potency [10] | outcome [11]

CCCC(=O)OC(C)(C)Cc1ccccc1
inactive: Potency [1] | Potency [2] | Potency [3] | Potency [4] | Potency [5] | Potency [6] | Potency [7] | Potency [13] | Potency [16] | Potency [8] | Potency [14] | Potency [15] | Potency [9]

CCCCCC(C)OC(=O)COc1ccc(Cl)c2cccnc12 (configuration not stated)
active: Potency [13] 54.5 µM | Potency [15] 54.5 µM
inactive: Potency [1] | Potency [2] | Potency [3] | Potency [4] | Potency [5] | Potency [6] | Potency [7] | Potency [9] | Potency [10] | outcome [11] | Potency [12]

NC[C@H]1O[C@H](O[C@H]2[C@H](O[C@@H]3O[C@H](CO)[C@@H](O)[C@H]3O)C(O)[C@H](N)C[C@@H]2N)[C@H](N)[C@@H](O)[C@@H]1O (some centres not stated)
inactive: activity change, negative = cytotoxicity [1] 2.08% [at 8.39 µM] | viability change, negative = cytotoxic [2] 2.91% [at 8.39 µM] | Potency [17] | activity change, negative = inhibition [3] -0.407% [at 8.39 µM] | activity change, negative = cytotoxicity [4] -0.0056% [at 8.39 µM] | viability change, negative = cytotoxic [5] 2.25% [at 8.39 µM] | activity change [7] -1.1% [at 8.39 µM, active compounds read high] | activity change, negative = inhibition [13] -6.57% [at 8.39 µM] | activity change, negative = cytotoxicity [14] 2.75% [at 8.39 µM] | activity change, negative = cytotoxicity [15] 1.6% [at 8.39 µM] | activity change, negative = cytotoxicity [9] 0.11% [at 8.39 µM] | cAMP activity change [11] -9.73% [at 8.39 µM] | activity change, negative = inhibition [12] -4.82% [at 8.39 µM]

Cc1ccc(N/N=c2\c(=O)cc/c(=N\Nc3ccc(S(=O)(=O)O)cc3)c2=O)c(C)c1
active: Potency [1] 27.3 µM | Potency [2] 48.6 µM | Potency [3] 19.3 µM | Potency [5] 30.6 µM | Potency [6] 27.3 µM | Potency [14] 27.3 µM
inactive: Potency [4] | Potency [7] | Potency [13] | Potency [16] | Potency [8] | Potency [15] | Potency [9] | Potency [10] | outcome [11] | Potency [12]

O=C(/C=C/c1ccc(O)c(O)c1)O[C@@H](C(=O)O)[C@@H](OC(=O)/C=C/c1ccc(O)c(O)c1)C(=O)O
inactive: Potency [1] | Potency [2] | Potency [3] | Potency [4] | Potency [7] | Potency [8] | Potency [14] | Potency [15] | Potency [9]

Nc1ccc(Oc2ccc(Cl)cc2)cc1
inactive: Potency [1] | Potency [2] | Potency [3] | Potency [4] | Potency [5] | Potency [7] | Potency [16] | Potency [14] | Potency [9] | Potency [10] | outcome [11] | Potency [12]

CCC(COC(=O)CCS)(COC(=O)CCS)COC(=O)CCS
inactive: Potency [2] | Potency [18] | Potency [3] | Potency [4] | Potency [5] | Potency [6] | Potency [7] | Potency [13] | Potency [14] | Potency [15] | Potency [9] | Potency [10] | outcome [11] | Potency [12]
